Screening results as filed in PubChem BioAssay.
CBX7 AlphaScr: CBX7 inhibition, primary AlphaScreen. O95931. AlphaScreen His6-CBX7 / biotin-H3K27me3 peptide binding; active compounds read low. normalised signal (fraction of DMSO) (test concentration not listed). 66,000 compounds, 1.1% hits; in the data active means normalised signal below about 0.5
Target sequence (O95931 whole entry, looked up): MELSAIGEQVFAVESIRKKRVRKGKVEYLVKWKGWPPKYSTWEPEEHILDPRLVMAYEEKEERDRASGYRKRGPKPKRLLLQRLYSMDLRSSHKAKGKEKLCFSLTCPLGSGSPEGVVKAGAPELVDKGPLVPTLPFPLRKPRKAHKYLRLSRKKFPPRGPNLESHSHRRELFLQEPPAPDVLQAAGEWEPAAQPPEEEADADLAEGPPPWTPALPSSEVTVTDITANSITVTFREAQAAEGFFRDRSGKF
Active calls of the source: *; ! = not confirmed by another sample. Shown is part of a subset that was picked to be rich in hits.

SMILES | CBX7 AlphaScr
Clc1ccc(-c2csc(Nc3ccc(Br)cc3)n2)cc1Cl | 0.46*!
O=S(=O)(Nc1nccs1)c1ccc(Nc2nnc(-c3ccccc3)c3ccccc23)cc1 | 0.046*
O=[N+]([O-])c1cccc(-c2nc(-c3cccnc3)no2)c1 | 0.95
O=C(Nc1nnc(C2CC2)o1)c1ccc(S(=O)(=O)N2CCCCCC2)cc1 | 0.0011*
COc1ccc(CN2C(=O)c3cccnc3C2Nc2ccc(Br)c(C)c2)cc1 (centres undefined) | 0.15*
Cc1ccc(NC(=O)CCc2c(C)nc3cc(-c4ccc(Cl)cc4)nn3c2C)c(C)c1 | 0.99
CCc1ccc2oc(-c3cccc(NC(=O)c4ccc(C)cc4)c3)nc2c1 | 1.1
COc1cccc(-n2c(-c3ccccc3F)nc3c(cnn3-c3ccc(C)cc3)c2=O)c1 | 0.6
CCCn1cnc2cc(NCc3ccccc3OCC)ccc21 | 0.91
CCN(CC)c1nc(C)nc2sc(C(=O)Nc3ccc(C)cc3Br)c(C)c12 | 1.1
O=C1C2C3C=CC(C3=C3CCCC3)C2C(=O)N1c1ccc(Cl)c(Cl)c1 (centres undefined) | 0.93
O=C(CSc1nnc(-c2cccnc2)o1)Nc1ccc(Cl)c(Cl)c1 | 0.47*
CN(Cc1ccccc1)S(=O)(=O)c1ccc(C(=O)Nc2nc(-c3ccccn3)cs2)cc1 | 0.94
COc1ccc(Nc2nc(-c3c(C)nc4cc(C)ccn34)cs2)cc1 | 0.86
O=C(CC1(O)C(=O)N(Cc2ccccc2)c2ccccc21)c1ccc(F)cc1 (centres undefined) | 0.9
NS(=O)(=O)c1ccc(Nc2nnc(-c3ccc(O)cc3)c3ccccc23)cc1 | 0.85
CCn1cnc2cc(NCc3cccc(Br)c3)ccc21 | 0.45*
CC(NS(=O)(=O)c1cccc2cccnc12)c1ccccc1 (centres undefined) | 1
CC(=O)c1cccc(Nc2nc(-c3c(C)nc4ncccn34)cs2)c1 | 0.85
COC(=O)c1c[nH]n2c(NC3CCCCCC3)c(-c3ccc(C)cc3)nc12 | 0.43*
COc1ccccc1NCc1nc2ccccc2n1Cc1ccccc1F | 0.9
Cc1ccc(-n2cc(-c3ccc4c(c3)OCO4)nc2SCC(=O)Nc2ccccc2)cc1 | 0.81
CC1CCN(C(=O)c2cc3sc(Cl)cc3n2C)CC1 | 0.95
COC(=O)c1ccccc1NC(=O)COc1ccccc1C(C)C | 0.99
CCCc1ccc(C(=O)Nc2nc3ccc(OC)cc3s2)cc1 | 1.1
SMILES | CBX7 AlphaScr
CC(C(=O)NC1CCCC1)C1Sc2ccccc2NC1=O (centres undefined) | 1
COc1ccc(NC2c3ccccc3C(=O)N2c2ccc(C)cn2)cc1OC (centres undefined) | 0.94
CCOc1ccc(NS(=O)(=O)c2ccc3[nH]cc(C(=O)NC4CCC(C)CC4)c(=O)c3c2)cc1 (centres undefined) | 0.64
COc1ccc(NC(=O)Nc2ccc3snnc3c2)cc1OC | 0.95
COc1ccccc1C(=O)Nc1ccccc1-c1nc2ccccc2s1 | 1.2
CCc1ccc(NC(=O)c2cc(-c3cccc(OC)c3)on2)cc1 | 0.88
Cc1nc2c(C(=O)NC3CCCC3)c[nH]n2c(=O)c1Cc1ccc(Cl)cc1 | 1.1
CC(=O)Nc1ccc(S(=O)(=O)Nc2ccc(S(=O)(=O)Nc3nccc(C)n3)cc2)cc1 | 1
O=C(Cn1nc(Cc2ccncc2)c2ccccc2c1=O)Nc1ccc(F)c(Cl)c1 | 1
Cc1nc(NC(=O)c2ccccc2)sc1-c1csc(Nc2ncccn2)n1 | 1
Cc1cc(C)nc(NC(=O)c2c(-c3ccccc3)noc2C)c1 | 0.95
COc1ccc(-c2n[nH]c(C)c2-c2ccc(F)cc2)c(O)c1 | 0.74
Cc1ccc(CSc2nc3ccc(Cl)cc3[nH]2)cc1 | 1.1
Cc1cccc(Nc2nc3ccccc3nc2NS(=O)(=O)c2ccc(Cl)cc2)c1C | 0.97
Cc1ccc(C)c(OCCCCCCc2c(C)n[nH]c2C)c1 | 0.92
CCOC(=O)c1cnc2ccc(C)cc2c1Nc1ccc(N2CCCCC2)cc1 | 0.28*
CN(Cc1ccccc1)C(=O)C1C2C=CC(C2)C1C(=O)O (centres undefined) | 1
COc1ccc(C2Sc3ccccc3NC3=C2C(=O)c2ccccc23)cc1OC (centres undefined) | 0.4*
CCOc1ccc(C(=O)N2CC(=O)Nc3ccc(Cl)cc3C2c2ccc(F)cc2)cc1 (centres undefined) | 0.97
Cc1cc(C)cc(C(=O)N2CC(=O)Nc3ccc(F)cc3C2c2ccccc2)c1 (centres undefined) | 0.97
Cc1cccc2nc(-c3ccc(N(C)C)cc3)c(Nc3ccc4c(c3)OCO4)n12 | 0.84
COc1ccc(-c2nc(-c3cccc4ccccc34)[nH]c2-c2ccc(OC)cc2)cc1 | 0.83
COc1ccccc1-c1nnc(NC(=O)c2ccc(S(=O)(=O)N(C)C)cc2)o1 | 0.036*
COc1ccc(-c2nc(C(=O)NC(C)CCc3ccccc3)c(C)o2)cc1OC (centres undefined) | 0.96
COc1ccccc1Nc1nc(C)nc2sc(C)c(C)c12 | 1
SMILES | CBX7 AlphaScr
Cc1cccc2nc(-c3ccccn3)c(Nc3ccc4c(c3)OCO4)n12 | 0*
CCc1ccc(NC(=O)N(CCN2CCOCC2)Cc2ccc3c(c2)CCCN3CC)cc1 | 0.57
CCc1ccc(NC(=O)C2c3ccccc3C(=O)N3CCc4ccccc4C23)cc1 (centres undefined) | 0.87
CCOC(=O)c1c(CSc2ccccc2)n(C)c2cc(Br)c(OC(C)=O)cc12 | 1.1
CCC(=O)Nc1nc(C)c(-c2csc(Nc3ccccc3OC)n2)s1 | 0.83
Cc1[nH]c2ccc(OCc3ccccc3)cc2c1CCNC(=O)c1ccnn1C | 0.48*
COc1ccc(-c2noc(CCC(=O)NCCCOC(C)C)n2)cc1 | 0.89
COc1ccc(-c2cc(C(=O)NC3CCCC3)no2)cc1 | 1.2
Cc1onc(-c2ccccc2Cl)c1C(=O)Nc1ccc(N2C(=O)c3ccccc3C2=O)cc1 | 0.92
CC1CCN(c2ccc3nnc(-c4ccc(F)cc4)n3n2)CC1 | 0.97
CC(C)Oc1ccc(C(CC(=O)N2CCOCC2)c2ccccc2)cc1 (centres undefined) | 0.98
O=C(NCCc1nc2ccccc2[nH]1)c1ccccc1Cl | 0.96
COc1ccc2[nH]c(C)c(CCNC(=O)Cn3nc(C(F)(F)F)cc3C)c2c1 | 0.79
CCCN1Cc2cccc(C(=O)Nc3ccc(Cl)cc3)c2C1=O | 1
CC1CCCN(S(=O)(=O)c2ccc(C(=O)Nc3nnc(-c4ccccc4Cl)o3)cc2)C1 (centres undefined) | 0.01*
Cc1cc(NC(=O)CNC(=O)Cn2cnc3sc4c(c3c2=O)CCCC4)no1 | 1.1
CCN(Cc1ccccc1)S(=O)(=O)c1ccc(C(=O)Nc2nnc(C3CC3)o2)cc1 | 0.71
Oc1ccccc1-c1nc(-c2ccc(F)cc2)c(-c2ccc(F)cc2)[nH]1 | 0.7
CCC(=O)Nc1nc(C)c(-c2csc(Nc3ccccn3)n2)s1 | 0.88
COc1cc(Nc2nc(-c3ccc(C)cc3)cs2)c(OC)cc1Cl | 0.46*!
Cc1ccc(CC(=O)Nc2nnc(Cc3ccc(Cl)cc3)s2)cc1 | 0.9
O=C(c1ccc2c(c1)N(Cc1ccccc1)CCS2)N1CCN(Cc2ccccc2)CC1 | 0.37*
CCCn1cnc2cc(NCc3cccc(OC)c3)ccc21 | 0.56
COc1cc(OC)c(NC2c3ccccc3C(=O)N2Cc2ccccc2)cc1Cl (centres undefined) | 0.7
CCOC(=O)c1cnc2c(C)cc(C)cc2c1Nc1ccc(OCC)cc1 | 1.1
SMILES | CBX7 AlphaScr
NC(=O)c1ccc(-n2nnnc2SCC(=O)Nc2ccccc2)cc1 | 1.1
C#CCOc1ccc(-c2nnc(Nc3ccc(OC)c(C(=O)NC)c3)c3ccccc23)cc1 | 1
COC(=O)c1c[nH]n2c(=O)c(Cc3cccc(Cl)c3)c(C)nc12 | 0.98
COc1cc(Nc2nc(-c3ccccc3)cs2)c(OC)cc1Cl | 0.75
O=C(Nc1c(C(=O)N2CCC(Cc3ccccc3)CC2)cnn1-c1ccccc1)c1ccccc1F | 0.94
CCN(CC)CC(C)CNC(=O)c1cc(=O)[nH]c2ccc(S(=O)(=O)N3CCCCCC3)cc12 (centres undefined) | 1
CCOC(=O)c1cnc2c(C)cccc2c1Nc1ccc(N(CC)CC)cc1 | 0.12*
CC1(C)Cc2ccccc2-c2nnc(-c3cccnc3)n21 | 0.99
